Source: PubChem BioAssay (National Center for Advancing Translational Sciences (NCATS))
Compounds with a hit are over-represented: about 8.1% of the library has one in this group of screens.
KB-V1 MDR tox: qHTS assay for MDR1-selective chemotherapeutics: Primary screen using the drug-selected MDR subline cells KB-V1; KB-V1 MDR cells viability, CellTiter-Glo, 72 h; Potency, µM (top dose mostly 46.1 µM), hits mostly cytotoxic; 400,000 compounds, 3.4% hits; note: % is set by controls: 0 for no effect and ±100 for the full control effect; nearly all actives have a fitted effect of over 60% in size
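Cytotoxicity via CellTiter-Glo luminescence after 72 h compound exposure at 37 degrees C. Cells: drug-selected KB-V1 line, DMEM phenol-red free plus 10% FBS. Compounds tested at multiple concentrations; normalized data fitted to concentration-effect curves.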
ELG1 DNA repair: qHTS screen for small molecules that inhibit ELG1-dependent DNA repair in human embryonic kidney (HEK293T) cells expressing luciferase-tagged ELG1; AID 504467, 2011; HEK293T ELG1-luciferase reporter, luminescence, 16 h; DNA damage induced by 5-fluorouridine; 330,000 compounds, 2.3% hits; Potency, µM (titrated, usually from 46.1 µM), without a hit: at the top dose activity change, negative = inhibition, usual class: inhibitors; note: % is set by controls: 0 for no effect and ±100 for the full control effect; nearly all actives have a fitted effect of over 55% in size
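Reporter activity after DNA damage by 5-fluorouridine is monitored. Compound-treated cells incubate 16 hr at 37 °C, then ONE-Glo is added for 30 min before luminescence reading.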
KB-3-1 tox: qHTS assay for MDR1-selective chemotherapeutics: Primary screen using the parental adenocarcinoma cell KB-3-1; 400,000 compounds, 1.4% hits; Potency, µM (top dose mostly 46.1 µM), most hits filed as cytotoxic; KB-3-1 viability, CellTiter-Glo ATP luminescence, 72 h; note: % is set by controls: 0 for no effect and ±100 for the full control effect; nearly all actives have a fitted effect of over 60% in size
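KB-3-1 parental drug-naive adenocarcinoma cells in DMEM/10% FBS, incubated 72 h at 37 C with pin-transferred compounds across a concentration series. Viability by CellTiter-Glo luminescence; concentration-response curves fitted after normalization.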
MCF10A rerep: A quantitative high throughput screen for small molecules that induce DNA re-replication in MCF 10a normal breast cells | AID 624296, 2012 | MCF 10A DNA re-replication, Hoechst nuclear intensity, 48 h | Potency, µM (doses to about 46.1 µM), inactives show top-dose activity, positive = re-replication, hits mostly activators | 350,000 compounds, 2.9% hits; note: % of control where 0% means no effect; nearly all actives have a fitted effect of over 50% in size
SW480 rereplic: A quantitative high throughput screen for small molecules that induce DNA re-replication in SW480 colon adenocarcinoma cells | SW480 DNA re-replication, Hoechst DNA content imaging, 48 h | 340,000 compounds, 1.8% hits | Potency, µM (doses to about 46.1 µM), for the others: top-dose re-replication activation, actives largely listed as activators; note: % of control where 0% means no effect; nearly all actives have a fitted effect of over 55% in size
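Image-based DNA-content assay: after two days of treatment, nuclei were labelled with the DNA dye Hoechst and imaged, and hits were compounds raising the count of nuclei showing high fluorescence intensity.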
* marks the source's active call; other numbers are inactive results; i = inactive; ? = inconclusive; / = not tested or not shown. Calls come from the whole dose curve; as a rule, active = well fitted curve in the direction sought with a large enough effect; inconclusive = small, poorly fitted or top-dose-only effect, or another doubt; inactive = no such curve, though single readings can be large; an effect the other way counts as inactive or inconclusive. Potency is the fitted concentration of half-maximal effect.

SMILES | KB-V1 MDR tox | ELG1 DNA repair | KB-3-1 tox | MCF10A rerep | SW480 rereplic
CCn1c(O)c(C=Nc2ccccc2)sc1=S | i | ? | i | 2% | 10%
COc1ccc(N2CCN(C(=O)Cc3ccc(C)cc3)CC2)cc1 | i | -7% | i | -1% | 0%
c1ccc(-c2nnc3nc(N4CCCCC4)nc(N4CCCCC4)n23)cc1 | 18µM* | / | ? | 4% | 2%
O=C(Nc1cccc(C(F)(F)F)c1)C1CCCN(c2ncccn2)C1 (stereo not drawn) | 16µM* | -12% | i | -4% | -3%
Cc1ccc(CN2CC(C(=O)Nc3ccncc3)CC2=O)cc1 (stereo not drawn) | ? | 0% | i | -7% | -4%
O=C(N/N=C/c1ccc(O)cc1)c1ccc(COc2cc(Cl)ccc2Cl)o1 | i | 20% | i | 18µM* | 2%
Cc1cc(O)c(CN2CCN(S(=O)(=O)c3cccs3)CC2)cc1C(C)C | ? | 11µM* | i | 10% | 2%
CCCCC(Br)C(=O)Nc1ccc(S(=O)(=O)Nc2cc(C)nc(C)n2)cc1 (stereo not drawn) | i | 13% | i | -12% | -10%
CN(C)c1ccc(/C=C/c2ccnc3ccccc23)cc1C=O | i | / | i | / | /
NC(CSC(c1ccccc1)(c1ccccc1)c1ccccc1)C(=O)O (stereo not drawn) | ? | / | 3.7µM* | 6.5µM* | 6.5µM*
Cc1nc(-c2ccccc2)nc2[nH]c(C(C)C)cc(=O)c12 | ? | -19% | i | 9.2µM* | 4%
O=C1C(Cc2cccc([N+](=O)[O-])c2)SC(=Nc2ccccc2)N1c1ccccc1 (stereo not drawn) | 21µM* | -19% | i | ? | 21%
Nc1c(C(=O)NCc2ccccc2)c2nc3ccccc3nc2n1-c1ccc2c(c1)OCO2 | i | ? | i | 12% | 5%
Cn1c(C(=O)OC(C(=O)NCc2ccco2)c2ccncc2)cc2sccc21 (stereo not drawn) | 3.7µM* | -5% | i | 3% | 10%
Cc1ccc2c(c1)c1ccc3c(c1n2C)C(=O)C=CC3=O | i | -26% | 16µM* | ? | ?
CC(=O)c1c(C)[nH]c(C(=O)N2CCCC(C)C2)c1C (stereo not drawn) | i | 11% | i | 9% | 2.3µM*
NNC(=O)COc1ccc(-c2n[nH]c(C(F)(F)F)c2-c2ccc(Br)cc2)c(O)c1 | i | ? | i | 18µM* | -79%
CCOC(=O)c1nnc(-c2ccccc2)nc1NCc1ccc(Cl)cc1 | i | ? | i | ? | 1%
Cc1ncc(CN2CCCC(C(=O)Nc3ccc(-c4ccco4)cc3)C2)cn1 (stereo not drawn) | i | 6% | i | 2% | ?
CC(C)n1c(=O)c2c(O)cc(=O)oc2c2ccccc21 | 6.5µM* | 5% | i | ? | 13%
O=C(O)CCc1ccc(-c2ccc(Br)cc2)o1 | i | ? | i | ? | 5.8µM*
O=C1NC(c2ccccc2O)Nc2ccccc21 (stereo not drawn) | i | 6% | i | 2% | -1%
C=COC(=O)NC1CCc2cc(OC)c(OC)c(OC)c2-c2ccc(SC)c(=O)cc21 (stereo not drawn) | ? | / | 0.0065µM* | 17% | ?
COCc1cc(=O)n2c([nH]c3ccccc32)c1C#N | ? | ? | i | -2% | -8%
COc1ccc(Cc2nnc(N/N=C/c3ccc(O)cc3)[nH]c2=O)cc1OC | ? | 5.8µM* | 0.58µM* | 8.2µM* | ?
O=C(N/N=C/c1ccc([N+](=O)[O-])s1)c1ccccc1 | i | ? | ? | 1% | -1%
CCOc1ccccc1OCCn1ncc2ccc(OC)c(OC)c2c1=O | i | ? | i | 0% | -12%
